About 83,000 compounds went through this panel and 20% of them were active in at least one assay; those are over-represented in the sample as a whole.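 A percent growth of 40 corresponds to 60% growth inhibition; 0 means no net growth; -100 means all cells died. Active threshold: below 10.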 Unmarked numbers belong to inactive results. Activity calls are given as the source filed them.

Test systems include DU-145 prostate; K-562 leukemia; MALME-3M melanoma; MDA-MB-231 breast; RXF 393 renal; SF-268 CNS; SF-295 CNS; SF-539 CNS; UACC-257 melanoma; M14 melanoma; HCT-15 colon; HT29 colon; SNB-75 CNS; SNB-19 CNS; U251 CNS; PC-3 prostate; SK-MEL-5 melanoma; UACC-62 melanoma; LOX IMVI melanoma; SK-MEL-28 melanoma.
Holding throughout (experiment): NCI-60 one-dose screen, 48 h (100 = growth as untreated, 0 = no growth, -100 = all killed)
What all share (conditions): 10 µM unless noted

In the case of `Cc1nc2cc(-c3nn(C(C)C)c4ncnc(N)c34)ccc2o1`, the growth in the test with DU-145 prostate is 1.98% (active); with K-562 leukemia it was 10.4%; with MALME-3M melanoma, -38.7% (active); with MDA-MB-231 breast, -9.12% (active); with RXF 393 renal, -54.3% (active); in the test on SF-268 CNS it was 4.35% (active). The growth with SF-295 CNS is -53.9% (active); in the test with SF-539 CNS, -61.7% (active); in the test with UACC-257 melanoma, -45.3% (active); with M14 melanoma it was -7.38% (active); in the test on HCT-15 colon it was 1.74% (active); with HT29 colon, -8.06% (active). The growth with SNB-75 CNS is -70.1% (active); in the test on SNB-19 CNS, -4.62% (active); in the test on U251 CNS, -15.3% (active); with PC-3 prostate, 3% (active); in the test with SK-MEL-5 melanoma, -49.2% (active); with UACC-62 melanoma, -53% (active). The growth is -21.1% (active) in the test on LOX IMVI melanoma and -34.3% (active) in the test with SK-MEL-28 melanoma.

`NC(=O)c1c(OCc2c(F)cc(Br)cc2F)nsc1NC(=O)NCCCCN1CCCC1`: the growth with DU-145 prostate was 22.6%; in the test on K-562 leukemia, -46.8% (active); with MALME-3M melanoma, -79.8% (active); with MDA-MB-231 breast, -38.1% (active); in the test with RXF 393 renal it was -81.9% (active); in the test with SF-268 CNS, 11.7%. The growth with SF-295 CNS is -81% (active); in the test on SF-539 CNS, -92% (active); with UACC-257 melanoma it was -80.3% (active); with M14 melanoma it was -76.1% (active); with HCT-15 colon, 5.99% (active); in the test with HT29 colon, -38.9% (active). In addition, the growth is -79.9% (active) in the test on SNB-75 CNS; 5.06% (active) with SNB-19 CNS; -83.3% (active) with U251 CNS; 3.22% (active) in the test with PC-3 prostate; -99.1% (active) in the test on SK-MEL-5 melanoma; -75.6% (active) with UACC-62 melanoma. For the same compound, the growth with LOX IMVI melanoma was -90.6% (active); in the test on SK-MEL-28 melanoma, -74.6% (active).

Turning to `CNC(=O)c1ccccc1Nc1nc(Nc2ccc3c(c2OC)CCC[C@H](N2CCN(CCO)CC2)C3)ncc1Cl`, the growth in the test on DU-145 prostate was 18.7%; in the test on K-562 leukemia, -43.9% (active); in the test with MALME-3M melanoma it was -52.1% (active); in the test with MDA-MB-231 breast, -19.4% (active); in the test with RXF 393 renal, -23.3% (active); in the test on SF-268 CNS, 17.3%. For the same compound, the growth with SF-295 CNS was -63.7% (active); in the test on SF-539 CNS it was -41.7% (active); in the test on UACC-257 melanoma, -75.8% (active); with M14 melanoma it was -69% (active); in the test on HCT-15 colon it was 0.498% (active); with HT29 colon, -44.3% (active). In addition, the growth is -5.43% (active) with SNB-75 CNS; 18.8% in the test on SNB-19 CNS; -19.4% (active) with U251 CNS; 22.9% in the test with PC-3 prostate; -92.4% (active) with SK-MEL-5 melanoma; -45% (active) with UACC-62 melanoma. In addition, the growth with LOX IMVI melanoma was -89.6% (active); in the test on SK-MEL-28 melanoma it was -77.1% (active).

Take `O=C(Nc1ccc(Nc2ncnc3sc4c(c23)CCOC4)cc1)Nc1ccc(Cl)c(C(F)(F)F)c1`: the growth is 96.1% with DU-145 prostate; 88.5% in the test with K-562 leukemia; 88.7% in the test with MALME-3M melanoma; 95.2% in the test with MDA-MB-231 breast; 98.9% with RXF 393 renal; 99.4% with SF-268 CNS. Further, the growth with SF-295 CNS was 83.1%; with SF-539 CNS it was 63.8%; in the test on UACC-257 melanoma, 105%; with M14 melanoma it was 77.7%; in the test with HCT-15 colon it was 98.9%; with HT29 colon it was 81.1%. For the same compound, the growth was 69.1% with SNB-75 CNS; 110% with SNB-19 CNS; 99.9% in the test with U251 CNS; 60.8% in the test on PC-3 prostate; 98.1% in the test with SK-MEL-5 melanoma; 93.4% in the test with UACC-62 melanoma. The growth with LOX IMVI melanoma was 99.9%; with SK-MEL-28 melanoma, 95.1%.

`CNS(=O)(=O)Nc1nccc(Cc2c(C)c3ccc(Oc4ncccn4)cc3oc2=O)c1F`: the growth with DU-145 prostate is 61.3%; in the test with K-562 leukemia it was 26.2%; in the test on MALME-3M melanoma it was 4.1% (active); in the test on MDA-MB-231 breast, 41%; in the test with RXF 393 renal, 44.9%; in the test with SF-268 CNS, 78%. Besides, the growth with SF-295 CNS is 70.6%; in the test with SF-539 CNS, 68%; in the test with UACC-257 melanoma it was -5.41% (active); with M14 melanoma, 13.3%; with HCT-15 colon, 63.7%; in the test on HT29 colon, 10.4%. The growth in the test with SNB-75 CNS is 78.1%; in the test on SNB-19 CNS, 63.7%; with U251 CNS it was 54.8%; in the test with PC-3 prostate, 101%; in the test on SK-MEL-5 melanoma, 23.1%; in the test on UACC-62 melanoma, 4.49% (active). The values for the growth with LOX IMVI melanoma and in the test on SK-MEL-28 melanoma were 25.6% and 8.61% (active), respectively.

`COc1ccc(-c2ccc3c(N4CCOC[C@@H]4C)nc(N4CCOC[C@@H]4C)nc3n2)cc1CO`: the growth with DU-145 prostate was 11.6%; with K-562 leukemia it was 12.8%; with MALME-3M melanoma it was -8.07% (active); in the test with MDA-MB-231 breast it was 13%; in the test on RXF 393 renal it was -27.5% (active); with SF-268 CNS it was 14.9%. For the same compound, the growth is -35% (active) in the test with SF-295 CNS; -39.2% (active) in the test on SF-539 CNS; -24.8% (active) with UACC-257 melanoma; 6.2% (active) with M14 melanoma; 6.93% (active) in the test on HCT-15 colon; 6.32% (active) in the test on HT29 colon. Further, the growth in the test with SNB-75 CNS was -44.9% (active); in the test with SNB-19 CNS it was 9.71% (active); with U251 CNS it was 7.15% (active); in the test with PC-3 prostate it was 9.37% (active); in the test on SK-MEL-5 melanoma, -26.8% (active); in the test with UACC-62 melanoma it was -32.3% (active). The growth with LOX IMVI melanoma is 1.2% (active); with SK-MEL-28 melanoma it was -17.1% (active).

In the case of `O=C(COc1ccc(/C=C2\Cc3ccc(Cl)cc3C2=O)cc1)Nc1nccs1`, the growth in the test with DU-145 prostate was 118%; in the test with K-562 leukemia, 121%; in the test with MALME-3M melanoma it was 126%; in the test on MDA-MB-231 breast, 92.2%; with RXF 393 renal, 98.2%; with SF-268 CNS it was 114%. The growth is 113% in the test with SF-295 CNS; 96.8% with SF-539 CNS; 98.5% in the test with UACC-257 melanoma; 103% in the test on M14 melanoma; 98.5% with HCT-15 colon; 108% in the test on HT29 colon. Further, the growth in the test with SNB-75 CNS was 86.6%; in the test with SNB-19 CNS, 83.8%; with U251 CNS, 108%; in the test with PC-3 prostate it was 96%; in the test with SK-MEL-5 melanoma, 99.3%; with UACC-62 melanoma, 95.3%. Moreover, the values for the growth in the test with LOX IMVI melanoma and in the test on SK-MEL-28 melanoma were 93% and 122%, respectively.

With `CO[C@@H](C)Cn1c(=O)n(C)c2cnc3ccc(-c4cncc(C(C)(C)O)c4)cc3c21`, the growth in the test with DU-145 prostate was 13%; in the test with K-562 leukemia, 14.8%; in the test with MALME-3M melanoma, -36% (active); with MDA-MB-231 breast, 6.56% (active); in the test with RXF 393 renal, -47.2% (active); in the test on SF-268 CNS, 7.58% (active). Further, the growth in the test with SF-295 CNS is -39.6% (active); in the test with SF-539 CNS it was -39.5% (active); with UACC-257 melanoma, -16.6% (active); with M14 melanoma it was 3.8% (active); with HCT-15 colon it was 7.42% (active); in the test on HT29 colon it was 2.26% (active). Further, the growth is -41.8% (active) in the test on SNB-75 CNS; 8.17% (active) in the test on SNB-19 CNS; 2.44% (active) in the test on U251 CNS; 7.66% (active) in the test with PC-3 prostate; -96.5% (active) with SK-MEL-5 melanoma; -37.6% (active) in the test with UACC-62 melanoma. For the same compound, the growth is -33.8% (active) in the test on LOX IMVI melanoma and -8.17% (active) with SK-MEL-28 melanoma.

The record behind these values is PubChem BioAssay (NCI).
